Source: PubChem BioAssay AID624297 (National Center for Advancing Translational Sciences (NCATS), 2012)
The whole screen tested about 340,000 compounds, of which about 6,200 (1.8%) were called active. About 10% were inconclusive and are not listed. The entries come from a sample that favours actives as a whole. A call without a number means that no potency is given here. Values without a mark were called inactive. Calls follow the shape of the dose curve; as a rule, active = well fitted activation curve with a large enough effect; inconclusive = small, poorly fitted or top-dose-only effect; inactive = no such curve, though single readings can be large or run the other way.

Assay: A quantitative high throughput screen for small molecules that induce DNA re-replication in SW480 colon adenocarcinoma cells. Also: nearly all actives have a fitted effect of over 55% in size.
Settings: Hoechst DNA content imaging, 48 h; series mostly up to 46.1 µM
How it was run: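 Compounds, transferred as 23 nL by pin tool, were incubated with cells for 48 hr; DNA content per nucleus was then quantified by Hoechst staining and fluorescence plate imaging.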
Potency is read from the fitted curve at half-maximal effect.

Row | SMILES | Potency | re-replication activation
1 | CCOC(=O)C1(CCOc2ccccc2)CCN(Cc2cc(OC)c(O)cc2Cl)CC1 | inactive | –
2 | CNc1nc(-c2ccccc2)cc(-c2ccccc2)n1 | inactive | –
3 | Cc1ccc2[nH]c(=O)c(CC(=O)O)c(-c3ccccc3)c2c1 | inactive | –
4 | CCCC(CNC(=O)COC(=O)C1=NNC(=O)CC1)c1ccc(Cl)cc1Cl (centres undefined) | inactive | –
5 | C=CCn1c(SCC(=O)NCC2CCCO2)nc2sc(C)c(C)c2c1=O (centres undefined) | inactive | –
6 | CN(Cc1ccccc1)C(=O)COC(=O)/C=C/c1ccc2c(c1)OCO2 | inactive | –
7 | CCOC(=O)c1c(S(=O)(=O)Nc2ccc(CN3CCC(C)CC3)cc2)c(C)n(C)c1C | inactive | –
8 | CN1C(c2ccc(F)cc2)=CS/C1=C(/C#N)c1nnc2n1-c1ccccc1SC2 | inactive | –
9 | CC[C@@]1(C(=O)OC)N[C@H](CN(C)C(C)=O)[C@@H]2C(=O)N(C)C(=O)[C@@H]21 | inactive | –
10 | CC1CC(C)CN(CC(=O)N2c3ccccc3CCc3ccccc32)C1 (centres undefined) | inactive | –
11 | C#CCOCCOCCOCCNc1nc(N2CCN(C(=O)C([C@@H](C)O)n3cc([C@@H](N)CCCCN)nn3)CC2)nc(N2CCN(C(=O)[C@H](CCCCN)n3cc(CN)nn3)CC2)n1 (some centres undefined) | inactive | –
12 | Cn1c(N)cc(=O)n(C)c1=S | inactive | –
13 | O=c1cc(-c2ccccc2)[nH]c2cc(F)ccc12 | 0.92 µM (active) | –
14 | Nc1ccc2c(c1)C(O)c1ccc(Cl)cc1-2 (centres undefined) | inactive | –
15 | O=C(OCCOc1ccccc1Cl)c1cc(S(=O)(=O)N2CCCCC2)ccc1N1CCOCC1 | inactive | –
16 | CCCCC[C@@H]1C=C(C(=O)O)[C@H](c2ccc(C#N)cc2)N1S(=O)(=O)c1ccc(C)cc1 | inactive | –
17 | COc1ccccc1CCNC(=O)C(=O)NCCC1CCCCN1S(=O)(=O)c1cccs1 (centres undefined) | inactive | –
18 | CC(=O)Nc1ccc(OCC(=O)NCc2ccc(C)cc2)cc1 | inactive | –
19 | O=C1OCCN1C(=O)[C@H]1[C@H](c2ccc(F)cc2)C(c2ccccc2)=NN1c1ccc(Br)cc1 | 9.2 µM (active) | –
20 | C(#CCN1CCOCC1)CCCN1CCOCC1 | inactive | –

Row | SMILES | Potency | re-replication activation
21 | O=C(CCCCCCCC(=O)N1CCCCC1)N1CCCCC1 | inactive | –
22 | Cc1ccc(S(=O)(=O)N2CCN(C(=O)COC(=O)/C=C/c3cccc(Cl)c3)CC2)c(C)c1 | inactive | –
23 | O=[N+]([O-])c1ccc(C=NN=Cc2ccc([N+](=O)[O-])cc2)cc1 | inactive | –
24 | CCN1CCN(CCNC(=O)c2ccc(/C=C3/Sc4ccccc4N(Cc4cccc(C)c4)C3=O)cc2)CC1 | 20.6 µM (active) | –
25 | CCN(CC)c1ccc(C(=O)N/N=C/c2ccc(N3CCOCC3)cc2)cc1 | 18.4 µM (active) | –
26 | OCCNc1nc(Nc2ccc(Cl)c(Cl)c2)nc2ccccc12 | inactive | –
27 | COc1cc(Cl)c(C)cc1NC(=O)CSc1nnc(CN2CCCC2)o1 | inactive | –
28 | COc1ccc(CC(=O)Nc2ccc(C(=O)NC(C)(C)C)cc2)cc1 | inactive | –
29 | CCOc1ccc(-c2cc(C(=O)N/N=C/c3ccc(O)cc3)c3ccccc3n2)cc1 | 18.4 µM (active) | –
30 | O=C(O)C(CCc1ccccn1)c1ccccc1 (centres undefined) | inactive | –
31 | O=C1/C(=C\c2ccc([N+](=O)[O-])cc2)CS(=O)(=O)C/C1=C/c1ccc([N+](=O)[O-])cc1 | 4.11 µM (active) | –
32 | NS(=O)(=O)c1cccc(NC(=O)COC(=O)c2cc([N+](=O)[O-])ccc2N2CCCC2)c1 | inactive | –
33 | Cc1ccc(S(=O)(=O)N2CCN(C(=O)CN3C(=O)NC(C)(c4ccc(Cl)cc4)C3=O)CC2)c(C)c1 (centres undefined) | inactive | –
34 | O=C(COC(=O)CN1C(=O)C2CCCCC2C1=O)Nc1ccc(F)c(F)c1F (centres undefined) | inactive | –
35 | COc1ccc(COC(=O)NC(C(=O)O)c2ccccc2)cc1 (centres undefined) | inactive | –
36 | O=C(Cc1ccc([N+](=O)[O-])cc1)NCCc1ccc2c(c1)OCO2 | inactive | –
37 | Cc1cc(C)nc(N/N=C/c2ccncc2)n1 | inactive | –
38 | C#CCOCCOCCOCCNc1nc(N2CCOCC2)nc(N2CCN(C(=O)[C@H](Cc3ccc(O)cc3)n3cc(CCO)nn3)CC2)n1 | inactive | –
39 | CC(CN1CCC(n2nccc2NC(=O)C2CCCC2)CC1)c1ccccc1 (centres undefined) | inactive | –
40 | O=C(Nc1ccccn1)C1CCN(S(=O)(=O)c2ccccc2)CC1 | inactive | –

Row | SMILES | Potency | re-replication activation
41 | O=C(NC1=CC(=O)c2ccccc2C1=O)c1ccccc1 | 5.8 µM (active) | –
42 | COc1ccc(N=C(C)c2sc3ccccc3c2O)cc1 | inactive | –
43 | CC(C)Cn1c(N)c(C(=O)NCc2cccs2)c2nc3ccccc3nc21 | 5.17 µM (active) | –
44 | Cc1ccc(S(=O)(=O)NCC(=O)NNC(=O)c2ccc(Br)cc2)cc1C | inactive | –
45 | O=C(NC(Nc1nc2ccc([N+](=O)[O-])cc2s1)(C(F)(F)F)C(F)(F)F)c1ccccc1 | 20.6 µM (active) | –
46 | O=C(CNS(=O)(=O)c1ccc2c(c1)OCCCO2)N1CCN(c2ccc(F)cc2)CC1 | inactive | –
47 | CCCCN1CC(COCc2ccccc2)OCCS1(=O)=O (centres undefined) | inactive | –
48 | CCOC(=O)c1cc2c(=O)n3ccccc3nc2n(CC(C)C)c1=NC(=O)c1c(-c2c(F)cccc2Cl)noc1C | 13 µM (active) | –
49 | O=C(Cn1cnc2ccccc2c1=O)NNC(=O)c1ccccc1F | inactive | –
50 | O=C1NC(c2ccccc2)Cc2ccncc21 (centres undefined) | inactive | –
51 | COc1ccc(-c2cc(C(=O)NCCCn3ccnc3)no2)cc1 | inactive | –
52 | Cc1ccc(S(=O)(=O)c2cc3c(=O)n4cccc(C)c4nc3n(CCc3ccccc3)c2=N)cc1C | inactive | –
53 | COc1ccc2c(C(=O)c3ccc(C)cc3)n(CCC(N)=O)[n+]([O-])c2c1 | inactive | –
54 | CCCCCCSc1ccc([C@@H]2[C@H]3C(=O)N(CC)C(=O)[C@H]3[C@]3(C(=O)OC)CCCCN23)cc1 | inactive | –
55 | CN(C(=O)c1cccc(NC(=O)Cc2ccc(NC(=O)C3CCN(C(=O)C4CCCCC4)CC3)cc2)c1)C1CCC1 | – | 10.8% [at 9.22 µM]
56 | O=C1C2C3C=CC(C3)C2C(=O)N1c1ncc([N+](=O)[O-])s1 (centres undefined) | inactive | –
57 | Cc1cc(=O)oc2cc(OCC3CC(c4ccccc4Cl)=NO3)ccc12 (centres undefined) | 3.66 µM (active) | –
58 | O=C(CCl)Nc1ccc(Sc2ccc(NC(=O)CCl)cc2)cc1 | 4.61 µM (active) | –
59 | Cc1ccc(N(C(=O)c2snc(C(N)=O)c2N)C(C(=O)NCC2CCCO2)c2c[nH]c3ccccc23)cc1 (centres undefined) | inactive | –
